Reference: PubChem BioAssay (NCATS)
Records with an inconclusive call do not appear. Unmarked numbers belong to inactive results. Active and inactive are the calls of the source. Calls come from the whole dose curve; as a rule, active = well fitted inhibition curve with a large enough effect; inconclusive = small, poorly fitted or top-dose-only effect; inactive = no such curve, though single readings can be large or run the other way.

biological target: Rap guanine nucleotide exchange factor 4 (Homo sapiens) (UniProt Q8WZA2); assay: Confirmatory qHTS for antagonist of cAMP-regulated guanine nucleotide exchange factor 4 (EPAC2) (AID 1645885); details: EPAC2 Rap1B-BODIPY-GDP exchange fluorescence, biochemical; series mostly up to 114 µM; activity change, negative = inhibition: at the top concentration; note: nearly all actives have a fitted effect of over 25% in size; for activity change, negative = inhibition: % is set by controls: 0 for no effect and ±100 for the full control effect
Sequence (Q8WZA2 whole entry, looked up): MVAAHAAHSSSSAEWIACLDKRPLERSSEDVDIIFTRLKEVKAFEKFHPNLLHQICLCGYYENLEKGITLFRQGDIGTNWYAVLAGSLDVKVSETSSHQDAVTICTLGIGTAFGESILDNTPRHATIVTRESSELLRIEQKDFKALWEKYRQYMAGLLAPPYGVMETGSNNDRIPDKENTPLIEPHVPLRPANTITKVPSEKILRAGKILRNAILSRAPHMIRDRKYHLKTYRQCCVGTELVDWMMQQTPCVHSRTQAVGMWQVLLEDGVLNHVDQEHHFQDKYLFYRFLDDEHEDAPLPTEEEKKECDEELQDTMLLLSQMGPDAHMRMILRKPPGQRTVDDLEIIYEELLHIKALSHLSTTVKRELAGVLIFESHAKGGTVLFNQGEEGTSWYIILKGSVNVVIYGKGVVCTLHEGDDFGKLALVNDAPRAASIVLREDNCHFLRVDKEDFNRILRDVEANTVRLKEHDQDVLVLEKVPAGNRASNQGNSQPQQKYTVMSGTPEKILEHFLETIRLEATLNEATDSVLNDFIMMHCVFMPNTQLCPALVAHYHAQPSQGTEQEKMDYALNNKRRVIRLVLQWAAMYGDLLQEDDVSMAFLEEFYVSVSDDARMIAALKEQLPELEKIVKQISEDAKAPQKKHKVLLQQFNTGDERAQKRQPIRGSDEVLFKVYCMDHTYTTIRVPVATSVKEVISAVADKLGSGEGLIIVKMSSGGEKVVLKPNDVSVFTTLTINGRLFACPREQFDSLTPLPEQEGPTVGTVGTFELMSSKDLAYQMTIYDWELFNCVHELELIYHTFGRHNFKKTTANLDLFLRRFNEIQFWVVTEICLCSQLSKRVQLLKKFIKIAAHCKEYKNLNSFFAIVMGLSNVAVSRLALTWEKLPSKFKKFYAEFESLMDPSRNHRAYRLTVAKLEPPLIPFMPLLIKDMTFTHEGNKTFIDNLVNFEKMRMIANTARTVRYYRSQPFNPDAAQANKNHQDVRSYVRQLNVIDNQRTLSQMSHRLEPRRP

Compound | outcome | activity change, negative = inhibition
CCOC(=O)[C@]12Cc3cc(OC)ccc3[C@H]1N(Cc1ccccc1)C(=O)c1cc(F)c(F)cc12 | inactive; activator; fitted 37.933 uM | 
CCOC(=O)[C@]12Cc3ccc(C)cc3[C@H]1N(C1CCCCC1)C(=O)c1cc(OC)ccc12 | inactive | 
Cc1ccc(N2C(=O)NC(=O)/C(=C\c3cc(C)n(-c4sc5c(c4C#N)CCCC5)c3C)C2=O)cc1 |  | 155%
CCOC(=O)[C@]12Cc3cc(C)ccc3[C@H]1N(C1CCCCC1)C(=O)c1ccccc12 |  | -27.9% [at 12.7 µM]
CCCNC(=O)N1[C@H]2CC[C@@H]1C(C(=O)OC)=C(c1ccc(F)cc1OCc1ccccc1)C2 |  | 46%
COc1ccc(C(SCC(NC(=O)OCc2ccccc2)C(=O)O)c2ccc(OC)cc2)cc1 (centres undefined) |  | 116%

biological target: Rap guanine nucleotide exchange factor 3 (Homo sapiens) (UniProt O95398); assay: Counterscreen qHTS for antagonist of cAMP-regulated guanine nucleotide exchange factor 3 (EPAC1) (AID 1645888); details: Rap1B-BODIPY-GDP nucleotide exchange, fluorescence; series mostly up to 154 µM; activity change, negative = inhibition: at the top concentration;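 note: fluorescence loss as bound BODIPY-GDP is released from Rap1B; % of control where 0% means no effect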
Sequence (O95398 whole entry, looked up): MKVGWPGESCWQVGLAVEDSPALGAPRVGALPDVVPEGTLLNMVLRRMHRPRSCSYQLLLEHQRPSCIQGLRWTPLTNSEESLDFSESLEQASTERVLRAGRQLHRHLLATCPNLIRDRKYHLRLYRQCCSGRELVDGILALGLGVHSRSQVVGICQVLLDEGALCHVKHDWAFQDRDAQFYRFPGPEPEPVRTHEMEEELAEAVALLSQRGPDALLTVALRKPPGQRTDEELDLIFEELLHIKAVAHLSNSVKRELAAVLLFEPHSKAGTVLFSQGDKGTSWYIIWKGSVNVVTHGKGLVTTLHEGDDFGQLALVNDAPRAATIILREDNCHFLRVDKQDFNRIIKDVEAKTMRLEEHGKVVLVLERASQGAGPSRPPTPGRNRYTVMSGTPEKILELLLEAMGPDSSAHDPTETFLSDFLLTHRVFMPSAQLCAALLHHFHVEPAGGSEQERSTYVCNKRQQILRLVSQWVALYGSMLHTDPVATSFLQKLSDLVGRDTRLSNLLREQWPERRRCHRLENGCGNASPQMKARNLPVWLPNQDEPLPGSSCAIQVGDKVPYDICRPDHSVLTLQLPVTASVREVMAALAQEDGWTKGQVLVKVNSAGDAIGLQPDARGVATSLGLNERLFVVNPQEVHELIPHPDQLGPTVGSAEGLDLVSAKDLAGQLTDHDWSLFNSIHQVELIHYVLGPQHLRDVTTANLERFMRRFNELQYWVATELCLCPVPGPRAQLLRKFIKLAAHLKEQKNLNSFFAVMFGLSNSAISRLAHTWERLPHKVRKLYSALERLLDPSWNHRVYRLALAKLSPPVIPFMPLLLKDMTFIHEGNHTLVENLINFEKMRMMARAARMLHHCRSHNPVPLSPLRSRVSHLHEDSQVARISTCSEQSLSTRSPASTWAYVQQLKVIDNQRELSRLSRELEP
Outline: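 Measured: fluorescence of BODIPY-GDP bound to Rap1B, which falls as exchange proceeds. Conditions include 50 uM competing GDP, 5 and 30 min reads, and a later cAMP challenge for antagonist detection.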

Compound | activity change, negative = inhibition
CCOC(=O)[C@]12Cc3ccccc3[C@H]1N(C1CCCCC1)C(=O)c1cc(OC)ccc12 | 3.87%
Nc1c(C(=O)Nc2ccc(Br)cc2F)sc2nc3c(cc12)N1CCC3CC1 | 18.2%
Cc1c2cnn(CC(=O)N3CCC4(CC3)OCCO4)c(=O)c2c(C)n1Cc1ccc(F)cc1 | 12.4%
COc1cccc(-n2c(/C=C/c3ccc(O)c(O)c3)nc3ccccc3c2=O)c1 | 2.65% [at 30.8 µM]
O=C1NCN(c2ccccc2)C12CCN(C(c1cc3ccccc3o1)c1nnnn1C1CCCC1)CC2 (centres undefined) | -0.487% [at 30.8 µM]
CN(C)CC(C(=O)Cc1ccccc1)c1ccccc1 (centres undefined) | 21.5%
CCOC(=O)[C@]12Cc3cc(Cl)ccc3[C@H]1N(C1CCCCC1)C(=O)c1ccccc12 | -0.335%
CCN1C(=O)C(=C/C=C/c2ccco2)C(=O)N(CC)C1=S | 35.2%
